Laboratory results: PubChem BioAssay AID720514 (Broad Institute, 2013)
Among all 2,100 compounds or so, about 300 (14%) were called active. Roughly 2% stayed inconclusive and do not appear here.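 How the source made its calls: active means every replicate test run called active, with the signal falling and half-maximal concentration within twice the top valid dose; inconclusive means the replicate test runs disagree in their calls; inactive means every test run inactive, including effects in the opposite direction.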 The list is a sample of the results. Potency and affinity values are given separately.

Experiment: inhibitors of PGC1a acetylation in cells, dose response, cell-based, cherry-picked samples (AID 720514);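 further: 0% = neutral control wells and -100% = positive control wells; actives lower the acetylation signal so they count as inhibitors of PGC1a acetylation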
Settings: U2OS PGC1a acetylation, AlphaLISA, overnight; series mostly up to 19.5 µM; activity change, negative = inhibition: at the top concentration

Activity change, negative = inhibition, inactive:
COc1ccccc1-c1ccc(C2[C@@H]3CN(Cc4cccc(F)c4)C[C@H]2N3)cc1 (stereo not given in full) 55.2%
N#Cc1ccccc1S(=O)(=O)N1CCN(Cc2cc3c(cc2Br)OCCO3)CC1 120%
CC(C)(C)c1ccc(NC(=O)N2CCCN(c3ccc([N+](=O)[O-])cn3)CC2)cc1 187%
Cc1ccc(O)c(C(=O)c2cnc3c(c2)CN(CCC(C)C)C(=O)N3)c1 53.6%
COc1ccc(Cc2nc(-c3ccc(NC(=O)c4cccnc4)cc3)no2)cc1 207%
C=CCn1c(=NC(=O)c2ccc(S(=O)(=O)N3CCCC3)cc2)sc2cc(NC(C)=O)ccc21 44.8%
CCOCCn1c(CN(Cc2ccccc2)Cc2ccccc2)nc2c1c(=O)[nH]c(=O)n2C 53.2%
N#Cc1ccc(Oc2cccnc2)cc1C#N 106%
COc1ccc(NC(=O)C(=O)NCCC2CCCCN2S(=O)(=O)c2cccs2)cc1 (stereo not given) 27.4%
COc1ccccc1-c1ccc2c(c1)C(C)(Cc1ccc(OC(F)(F)F)cc1)C(=O)N2 (stereo not given) 41.4%
O=C1Nc2cc(S(=O)(=O)N3CCCC3)ccc2N2CCCC12 (stereo not given) 63.7%
Cc1cc(N2CCC(C(N)=O)CC2)nc(-c2ccccc2)n1 43.1%
COc1ccc(C(C)(O)c2nc(-c3ccc(S(C)(=O)=O)cc3)cs2)cc1 (stereo not given) 112%
COc1ccc(CNc2ccc(-c3ccc(OC)cc3)nn2)cc1 105%
CCOC(=O)C1=C[C@@H](C(C)C)N(S(=O)(=O)c2ccc(C)cc2)[C@H]1c1ccc(C(F)(F)F)cc1 111%
CCOC(=O)CC(S(=O)(=O)c1ccccc1)S(=O)(=O)c1ccccc1 105%
COc1ccc(CCNCc2ccc(-c3ccccc3)cc2)cc1OC 36.3%
O=C1C=C(c2cc3ccccc3s2)CCC1 155%
O=C(c1cccs1)N1CCN(c2nnc(-c3ccccc3)c3ccccc23)CC1 84.9%
N=c1n(CCN2CCCC2)c2ccccc2n1CC(O)c1ccc(Cl)c(Cl)c1 (stereo not given) 54.5%
O=C(c1ccco1)N1CCN(c2nnc(-c3ccccc3)c3ccccc23)CC1 55.7%
Cc1cccc2cc(CN(Cc3ccc(F)cc3)Cc3nnnn3C3CCCC3)c(=O)[nH]c12 39.1%
Oc1ccc(C[C@@H]2CNCCN2CCC23CC4CC(CC(C4)C2)C3)cc1 47.7% [at 10 µM]
CCOC(=O)C1(Cc2ccccc2)CCN(Cc2cccc(OC)c2O)CC1 118%
CCn1nc(C)c(CN2CCc3c([nH]c4ccccc34)C2C(C)(C)C)c1C (stereo not given) 81.8%
Cc1cc(C)c2c(-n3cccc3)c(C(=O)NNS(=O)(=O)c3ccccc3)sc2n1 99.1%
Cc1cccc(S(=O)(=O)N(C)C[C@@H]2OCc3cn(nn3)CCCC(=O)N([C@H](C)CO)C[C@H]2C)c1 7.15%
C[C@H]1CN([C@@H](C)CO)C(=O)CCCn2cc(nn2)CO[C@H]1CN(C)S(=O)(=O)c1ccc(Cl)cc1 24.9% [at 21 µM]
CC(=O)CCS(=O)(=O)c1ccc(C)c(C)c1 117%
COC(=O)C[C@@H]1C[C@H]2c3cc(NC(=O)Nc4ccc(C(F)(F)F)cc4)ccc3O[C@H]2[C@H](CO)O1 90.3%
O=C(C[C@@H]1C[C@@H]2c3cc(NC(=O)Nc4ccccc4F)ccc3O[C@@H]2[C@@H](CO)O1)NCc1ccc(Oc2ccccc2)cc1 31.4%
COc1ccc(CC(CC(=O)O)C(=O)Nc2ccc(OC)cc2)cc1 (stereo not given) 32.5%
COc1ccc(CCNC(=O)COc2ccc(S(=O)(=O)N3CCCC3)cc2)cc1 40.7%
CCn1c(SC/C=C/c2ccccc2)nnc1-c1cccs1 41.8%
CC(=O)c1ccc(N2CCN(C(=O)C(=O)c3c(C)[nH]c4ccccc34)CC2)cc1 209% [at 5 µM]
CC(=O)c1c(-c2ccccc2)[nH]c2ccccc12 30.8%
O=C(Nc1cccc(S(=O)(=O)N2CCOCC2)c1)c1ccco1 48.2% [at 10 µM]
O=C(Nc1ccc2c(c1)OCO2)C1CCN(c2ccc(S(=O)(=O)N3CCOCC3)cc2)CC1 43% [at 10 µM]
O=C(CC1SC(=NCc2ccccc2)NC1=O)Nc1ccccc1 (stereo not given) 150% [at 10 µM]
O=C(CC1CC1)N[C@@H]1CC[C@H](CCNS(=O)(=O)c2ccc(Cl)cc2)O[C@H]1CO 46%
COc1cc(Cn2c(N)c(C#N)c3nc4ccccc4nc32)cc(OC)c1 -2.36%
COC(=O)CSc1nc(-c2ccccc2)cc(-c2ccco2)c1C#N 54.5%
CCC(C)(C)n1nnnc1CN(Cc1ccc(Cl)cc1)Cc1ccco1 142%
O=C(/C=C/Sc1ncn[nH]1)c1ccc(Cl)cc1 -92.8%
Cc1sc(NC(=O)c2cccs2)nc1-c1ccccc1 121%
CN1CCN(C(=O)CSc2nc(-c3cccs3)cc(-c3cccs3)c2C#N)CC1 84.6%
CC(=O)c1ccc(OCC(=O)OCC(=O)Nc2sccc2C(N)=O)cc1 164%
CCOC(=O)c1c(NC(=O)CSc2cn(CC)c3ccccc23)sc2c1CCC2 96.8%
CCOC(=O)c1nc(S(C)(=O)=O)ncc1Cl 158%
O=C(c1ccc(NC(=O)C2(c3ccccc3)CCOCC2)cc1)N1CCOCC1 45.2%
CCOC(=O)c1c(NC(=O)c2ccoc2C)sc2c1CCC2 24.4%
CC1CCCN(Cc2c(O)ccc3c(=O)c(-c4nc5ccccc5s4)c(N)oc23)C1 (stereo not given) 61.7%
CC(C)NC(=O)NCC[C@H]1CC[C@H](NC(=O)c2ccc(F)cc2)[C@H](CO)O1 28.9%
Cc1ccccc1S(=O)(=O)NCC[C@@H]1CC[C@H](NC(=O)C2CCOCC2)[C@@H](CO)O1 36.8%
CCC(C)(CC(=O)O)CC(=O)Nc1cc(C(F)(F)F)cc(C(F)(F)F)c1 (stereo not given) 16.3%
COc1ccc(-c2nc3c(C)cc(Br)cn3c2Cc2ccc(C)cc2)cc1OC 73.4%
COc1cc(C)c(CN2CCN(S(=O)(=O)c3ccc(Cl)s3)CC2)cc1OC 148%
O=C(CN1CCC(n2nnc3cc(F)ccc32)CC1)Nc1ccc2c(c1)CCC2 90.9%
CCOC(=O)C1=C[C@@H](C(C)(C)C)N(S(=O)(=O)c2ccc(C)cc2)[C@H]1c1cccc2ccccc12 111%
Cc1ccccc1S(=O)(=O)N[C@@H]1CC[C@@H](CCn2cc(Cc3ccccc3)nn2)O[C@H]1CO 26.9%
CC(C)(C)C(=O)Nc1sc2c(c1-c1nc3ccccc3[nH]1)CCCC2 40.8%
CC(Sc1nc2ccccc2s1)C(=O)NC1CCCc2ccccc21 (stereo not given) 53.7%
Cc1ccc(CNC(=O)C2CC(c3ccc([N+](=O)[O-])cc3)=NO2)cc1 (stereo not given) 98.5%
Cc1coc2cc3oc(=O)c(CCC(=O)NC4CC4)c(C)c3cc12 136%
Cc1ccccc1-c1ccc([C@@H]2[C@H](CO)N3CCCCN(C(=O)Nc4cccc(F)c4)C[C@@H]23)cc1 94.7%
CCOC(=O)c1ccccc1NS(=O)(=O)c1ccc(OCC)cc1 124%
CCOc1ccc(N(C)S(=O)(=O)c2cc(-c3cc(C)no3)ccc2OC)cc1 116%
COc1ccc(NC(=O)CSC2CC(=O)N(c3ccc4c(c3)OCCO4)C2=O)cc1 (stereo not given) 52.1%
COc1ccc(N(C(=O)c2snc(C(N)=O)c2N)C(C(=O)NC2CCCC2)c2ccco2)c(OC)c1 (stereo not given) 65.8%
COc1ccc(N(C(=O)c2snc(C(N)=O)c2N)C(C(=O)NC2CCCCC2)c2ccc(C)o2)cc1 (stereo not given) 66%
COc1ccc(N(C(=O)c2snc(C(N)=O)c2N)C(C(=O)NC2CCCCC2)c2ccc(F)cc2)c(OC)c1 (stereo not given) 53.7% [at 10 µM]
COc1ccc(N(C(=O)c2csnn2)C(C(=O)NC2CCCC2)c2cccs2)cc1 (stereo not given) 79.9%
CC(C)C(OC(=O)c1cccs1)C(=O)NC1CCCCC1 (stereo not given) 62.8%
C[C@@H]1CN([C@H](C)CO)C(=O)c2c(c3ccccc3n2C)-c2ccccc2CO[C@@H]1CN(C)C(=O)c1ccc(F)cc1 205%
Oc1ccc(Nc2nnc(-c3ccc(O)cc3)c3ccccc23)cc1 115% [at 10 µM]
O=C(CC1SC(=Nc2ccc3c(c2)OCCO3)NC1=O)Nc1ccc(F)cc1F (stereo not given) 132%
CCOC(=O)C1=C[C@@H](C(C)(C)C)N(S(=O)(=O)c2ccc(C)cc2)[C@H]1c1ccccc1 74.6%
CC(C)(C)n1nnnc1CN(Cc1ccc(F)cc1)Cc1ccco1 77.5%
CCOC(=O)c1c(CN2CCN(CC#N)CC2)n(C)c2cc(Br)c(OC)cc12 122% [at 10 µM]
CCOC(=O)c1c(C)n(C)c2ccc(OCC(O)Cn3nc(C)c(Br)c3C)cc12 (stereo not given) 47.7%
O=C(NN1c2ccccc2CCc2ccccc21)c1ccccc1Br 40.2%
CCOCCn1c(CN(Cc2ccccc2)Cc2ccccc2)nc2c1c(=O)n(C)c(=O)n2C 57.7%
CC(=O)Nc1nonc1-c1nc2ccccc2n1Cc1ccccc1 61.9%
O=C(COCc1cc(-c2ccc3c(c2)OCO3)on1)Nc1cccnc1 386%
CCOC(=O)CNS(=O)(=O)c1cc(-c2nnc(Nc3ccc4c(c3)OCO4)c3ccccc23)ccc1C 97.1%
O=C(COc1ccc([N+](=O)[O-])cc1)Nc1ccc(C(=O)NCc2cccnc2)cc1 222%
CCOC(=O)C(NC(=O)c1ccccc1OCC)(Nc1ncccn1)C(F)(F)F (stereo not given) 76%
Cc1c(C(=O)OCC(=O)c2c(N)n(CC(C)C)c(=O)n(C)c2=O)oc2ccccc12 77.1%
COc1ccc(C2N(S(=O)(=O)c3ccccc3)CCN2S(=O)(=O)c2ccc(C)cc2)cc1 (stereo not given) 75.1%
Cc1ccc(S(=O)(=O)N2CCN(S(=O)(=O)c3ccc(C)cc3)C2c2ccccc2)cc1 114%
O=C(NCc1cccs1)c1ccc(Cl)c(S(=O)(=O)N2CCCC2)c1 48.1%
COc1ccc(C(CNC(=O)c2cccc(N(C)C)c2)N2CCCC2)cc1 (stereo not given) 51%
C[C@@H]1CN([C@H](C)CO)C(=O)c2c(c3ccccc3n2C)-c2ccccc2CO[C@@H]1CN(C)C(=O)[C@H](C)c1ccccc1 334%
COc1cc(CNC(=O)c2cc(-c3cc(C)cc(F)c3)n[nH]2)cc(OC)c1 58.1%
Cc1ccc(NC(=O)c2c(C(F)(F)F)nn(C)c2SCc2ccc(Cl)cc2)cc1C 98.7%
